Assay results from PubChem BioAssay (EPA / NIEHS).
Several values for one entry are separate records, joined by “and”; a condition that tells them apart may be missing. Identical values can stand only once. Records with an inconclusive call do not appear. Some structures have more than one record in an assay (separate samples or runs), and their calls can disagree. Activity calls are given as the source filed them. How the source made its calls, unless noted: active means hit-call score of the fitted dose curve at least 0.9, where 1 is the maximum; inactive means score below 0.9.

Experiments:
[1] = BSK_4H_Eotaxin3: BioMAP Diversity Plus: 4H Assay for Eotaxin 3 Biomarker Activity (AID 2283000); settings: primary human endothelial cells (HUVEC); actives raise or lower the signal
In short: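 Chemicals were added to human umbilical vein endothelium cultures, and Eotaxin-3 was quantified by ELISA at 24 h. Values were derived by bidirectional fitting with DMSO serving as negative control and activity baseline.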

[2] = biological target: human Peroxisome Proliferator-activated Receptor alpha (PPARa), PPARA (gene 5465) (UniProt Q07869); assay: ATG_PPARa_TRANS: Attagene TRANS-FACTORIAL HepG2 Assay for human Peroxisome Proliferator-activated Receptor alpha (PPARa) (AID 2283001; active means hit-call score of the fitted dose curve at least 0.9, where 1 is the maximum)
In short: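 Read-out is fluorescence of reporter cDNA fragments resolved by capillary electrophoresis after RT-PCR. Human HepG2 liver cells carried transfected PPARa-Gal4 chimera and GAL4-UAS reporter units, treated 24 h; activity scored as increase over DMSO.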

[3] = biological target: human Peroxisome Proliferator-activated Receptor delta (PPARd), PPARD (gene 5467) (UniProt Q03181); assay: ATG_PPARd_TRANS: Attagene TRANS-FACTORIAL HepG2 Assay for human Peroxisome Proliferator-activated Receptor delta (PPARd) (AID 2283002; active means hit-call score of the fitted dose curve at least 0.9, where 1 is the maximum)
In short: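 Transient HepG2 transfection (multiple GAL4-UAS RTUs, chimeric receptor-Gal4); 24 h dosing; total RNA → oligo(dT) RT → PCR → 6-FAM primer extension → HpaI cut → CE. Positive direction vs DMSO.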

[4] = read-out: Intercellular Adhesion Molecule 1 (ICAM1), ICAM1 (gene 3383); assay: BSK_3C_ICAM1: BioMAP Diversity Plus: 3C Assay for Intercellular Adhesion Molecule 1 (ICAM1) Biomarker Activity (AID 2283003); settings: primary human endothelial cells (HUVEC); actives raise or lower the signal
In short: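 ICAM-1 levels measured by ELISA after HUVEC cultures in the 3C system had been dosed for 24 h. Gain or loss of signal relative to DMSO was fitted in both directions.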

[5] = BSK_3C_Proliferation: Cell Proliferation Assessment in the BioMAP Diversity Plus: 3C Assay (AID 2283006); settings: primary human endothelial cells (HUVEC);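 on AC50: potency may reflect either rise or fall in cell number versus DMSO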
In short: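 Read-out is total protein by SRB absorbance at 560 nm, taken as a proxy for relative cell number. Primary human umbilical vein endothelium cultured below confluence was dosed for 48 h, TCA-fixed and SRB-stained; curves were fitted bidirectionally versus DMSO.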

[6] = biological target: Peroxisome proliferator-activated receptor gamma (Homo sapiens) (UniProt P37231); assay: ATG_PPARg_TRANS: Attagene TRANS-FACTORIAL HepG2 Assay for human Peroxisome Proliferator-activated Receptor-gamma (PPARg) (AID 2283007; active means hit-call score of the fitted dose curve at least 0.9, where 1 is the maximum)
In short: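 HepG2 cells are transiently transfected with GAL4-UAS reporter units driven by chimeric NR-Gal4 fusions and dosed for 24 h. Reporter mRNA is quantified by RT-PCR, 6-FAM labelling, HpaI digestion and capillary electrophoresis. Induction is scored against DMSO.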

[7] = biological target: Nuclear receptor subfamily 1 group I member 2 (Homo sapiens) (UniProt O75469); assay: ATG_PXR_TRANS: Attagene TRANS-FACTORIAL HepG2 Assay for human Pregnane X Receptor (PXR) (AID 2283008; active means hit-call score of the fitted dose curve at least 0.9, where 1 is the maximum)
In short: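 HepG2 cells transiently transfected with GAL4-UAS reporter units and PXR-Gal4 chimera, exposed 24 h. Reporter mRNA quantified by RT-PCR, fluorescent labelling, HpaI digestion and capillary electrophoresis; gain of signal vs DMSO.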

[8] = biological target: human Retinoic Acid Receptor gamma (RARg), RARG (gene 5916) (UniProt P13631); assay: ATG_RARg_TRANS: Attagene TRANS-FACTORIAL HepG2 Assay for human Retinoic Acid Receptor gamma (RARg) (AID 2283009; active means hit-call score of the fitted dose curve at least 0.9, where 1 is the maximum)
In short: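 Transient transfection of HepG2 with multi-reporter constructs, then 24 h chemical treatment. Total RNA isolated, reverse-transcribed, PCR-amplified, fluorescently labelled and resolved by capillary electrophoresis; activity scored as mRNA induction versus DMSO.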

[9] = biological target: human RAR-related Orphan Receptor gamma (RORg), RORC (gene 6097) (UniProt P51449); assay: ATG_RORg_TRANS: Attagene TRANS-FACTORIAL HepG2 Assay for human RAR-related Orphan Receptor gamma (RORg) (AID 2283011; active means hit-call score of the fitted dose curve at least 0.9, where 1 is the maximum)
In short: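 First, HepG2 liver cells were transfected with GAL4-UAS-driven reporter constructs and the RORg-Gal4 fusion. Next, they were treated with chemical for 24 h. Finally, reporter mRNA was quantified by RT-PCR and capillary electrophoresis, with upward activity fitted against DMSO.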

[10] = biological target: Retinoic acid receptor RXR-alpha (Homo sapiens) (UniProt P19793); assay: ATG_RXRa_TRANS: Attagene TRANS-FACTORIAL HepG2 Assay for human Retinoid X Receptor alpha (RXRa) (AID 2283012; active means hit-call score of the fitted dose curve at least 0.9, where 1 is the maximum)
In short: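 Transient transfection of human HepG2 with multiple GAL4-UAS reporter constructs; 24 h compound exposure; total RNA isolated, reverse-transcribed, PCR-amplified, 6-FAM labelled, HpaI-cut, resolved by capillary electrophoresis. Positive-direction fit versus DMSO.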

[11] = biological target: human Retinoid X Receptor beta (RXRb), RXRB (gene 6257) (UniProt P28702); assay: ATG_RXRb_TRANS: Attagene TRANS-FACTORIAL HepG2 Assay for human Retinoid X Receptor beta (RXRb) (AID 2283013; active means hit-call score of the fitted dose curve at least 0.9, where 1 is the maximum)
In short: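 Transfect HepG2 with GAL4-UAS multi-reporter constructs (chimeric NR-Gal4, TRANS format); dose compound 24 h; isolate RNA, RT-PCR, FAM primer extension, HpaI digest; quantify by capillary electrophoresis; positive direction vs DMSO.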

[12] = read-out: E-selectin (Homo sapiens) (UniProt P16581); assay: BSK_3C_Eselectin: BioMAP Diversity Plus: 3C Assay for Eselectin Biomarker Activity (AID 2283015); settings: primary human endothelial cells (HUVEC); actives raise or lower the signal
In short: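 ELISA read-out of E-selectin on endothelial monolayers after 24 h chemical treatment. Human umbilical vein primary cells served as the system, with DMSO defining baseline activity for bidirectional fitting.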

[13] = read-out: Interleukin-1 alpha (IL1a), IL1A (gene 3552); assay: BSK_BE3C_IL1a: BioMAP Diversity Plus: BE3C Assay for Interleukin-1 alpha (IL1a) Biomarker Activity (AID 2283016); settings: primary human bronchial epithelial cells; actives raise or lower the signal
In short: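 BE3C primary human bronchial epithelium; cpd 24 h; IL-1a by ELISA; bidirectional fit vs DMSO; parallel SRB (0.1% SRB, 10% TCA fix, 560 nm) for cytotoxicity.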

[14] = read-out: Monocyte Chemoattractant Protein-1 (MCP1), CCL2 (gene 6347); assay: BSK_3C_MCP1: BioMAP Diversity Plus: 3C Assay for Monocyte Chemoattractant Protein-1 (MCP1) Biomarker Activity (AID 2283017); settings: primary human endothelial cells (HUVEC); actives raise or lower the signal
In short: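 ELISA read-out of MCP-1 from human umbilical vein endothelial cell cultures harvested 24 h post-dosing. Gain or loss of signal was fitted relative to DMSO.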

[15] = read-out: Monocyte Chemoattractant Protein-1 (MCP1), CCL2 (gene 6347); assay: BSK_4H_MCP1: BioMAP Diversity Plus: 4H Assay for Monocyte Chemoattractant Protein-1 (MCP1) Biomarker Activity (AID 2283018); settings: primary human endothelial cells (HUVEC); actives raise or lower the signal
In short: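 ELISA read-out of MCP-1 from human vascular endothelial primary cells taken at 24 hours after compound exposure. Activity was fitted in both directions relative to DMSO, which served as negative control.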

[16] = read-out: Human Leukocyte Antigen - DR isotype (HLADR), HLA-DRA (gene 3122); assay: BSK_3C_HLADR: BioMAP Diversity Plus: 3C Assay for Human Leukocyte Antigen - DR isotype (HLADR) Biomarker Activity (AID 2283019); settings: primary human endothelial cells (HUVEC); actives raise or lower the signal
In short: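 ELISA readout of surface HLA-DR on human umbilical vein endothelium, taken 24 h after chemical treatment. Gain- and loss-of-signal were both fitted relative to DMSO.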

[17] = biological target: Retinoic acid receptor alpha (Homo sapiens) (UniProt P10276); assay: ATG_RARa_TRANS: Attagene TRANS-FACTORIAL HepG2 Assay for human Retinoic Acid Receptor alpha (RARa) (AID 2283005; active means hit-call score of the fitted dose curve at least 0.9, where 1 is the maximum)
In short: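 Reporter transcripts, measured by RT-PCR with fluorescent labeling and capillary electrophoresis after 24 h dosing, reflect activity of an exogenous human RARa–GAL4 fusion in transiently transfected HepG2. Fitted for increase relative to DMSO.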

[18] = biological target: human RAR-related Orphan Receptor beta (RORb), RORB (gene 6096) (UniProt Q92753); assay: ATG_RORb_TRANS: Attagene TRANS-FACTORIAL HepG2 Assay for human RAR-related Orphan Receptor beta (RORb) (AID 2283010; active means hit-call score of the fitted dose curve at least 0.9, where 1 is the maximum)
In short: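 Readout is reporter-gene mRNA induction, detected as fluorescence after RT-PCR and capillary electrophoresis, fitted for gain of signal against DMSO controls. Transiently transfected HepG2 liver cells carrying GAL4-UAS reporter constructs were treated for 24 hours.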

[19] = biological target: human Thyroid Receptor alpha (THRa1), THRA (gene 7067) (UniProt P10827); assay: ATG_THRa1_TRANS: Attagene TRANS-FACTORIAL HepG2 Assay for human Thyroid Receptor alpha (THRa1) (AID 2283014; active means hit-call score of the fitted dose curve at least 0.9, where 1 is the maximum)
In short: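 Reporter transcript induction, read by capillary electrophoresis of 6-FAM-labelled RT-PCR products, reflects activity of a transfected THRa1-Gal4 fusion in HepG2 liver cells. Cells were dosed for 24 h; activity was fitted in the positive direction against DMSO.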

Measured: AC50

Chain of Nuclear receptor subfamily 1 group I member 2 (Homo sapiens) (O75469 whole entry, looked up, the tested form may be a part): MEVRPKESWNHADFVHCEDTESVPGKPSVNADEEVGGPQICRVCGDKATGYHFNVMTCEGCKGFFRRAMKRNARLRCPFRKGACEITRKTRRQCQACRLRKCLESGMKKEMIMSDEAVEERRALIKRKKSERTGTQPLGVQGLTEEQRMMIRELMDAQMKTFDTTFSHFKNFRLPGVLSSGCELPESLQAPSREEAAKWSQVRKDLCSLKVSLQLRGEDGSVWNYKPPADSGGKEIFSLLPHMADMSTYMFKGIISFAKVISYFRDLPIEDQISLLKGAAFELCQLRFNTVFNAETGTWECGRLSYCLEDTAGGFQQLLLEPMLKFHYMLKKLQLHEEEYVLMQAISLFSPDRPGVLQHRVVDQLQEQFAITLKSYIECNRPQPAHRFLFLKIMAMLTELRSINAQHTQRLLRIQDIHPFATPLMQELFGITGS
Chain of human Retinoid X Receptor beta (RXRb), RXRB (gene 6257) (P28702 whole entry, looked up, the tested form may be a part): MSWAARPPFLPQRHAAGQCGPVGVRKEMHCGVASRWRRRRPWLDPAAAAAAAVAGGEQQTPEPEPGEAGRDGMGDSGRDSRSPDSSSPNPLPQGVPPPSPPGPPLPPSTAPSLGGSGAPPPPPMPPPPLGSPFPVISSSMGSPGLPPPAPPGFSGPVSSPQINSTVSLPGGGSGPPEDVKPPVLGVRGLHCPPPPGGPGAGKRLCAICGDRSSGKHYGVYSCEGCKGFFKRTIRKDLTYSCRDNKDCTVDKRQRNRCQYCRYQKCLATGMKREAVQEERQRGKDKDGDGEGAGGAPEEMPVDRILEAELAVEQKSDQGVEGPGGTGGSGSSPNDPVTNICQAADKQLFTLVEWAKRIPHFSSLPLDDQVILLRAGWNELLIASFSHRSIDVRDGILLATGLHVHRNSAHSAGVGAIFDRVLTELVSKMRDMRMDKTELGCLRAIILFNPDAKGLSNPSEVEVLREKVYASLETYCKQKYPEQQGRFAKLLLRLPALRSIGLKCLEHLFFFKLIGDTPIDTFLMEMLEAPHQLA
Chain of Retinoic acid receptor alpha (Homo sapiens) (P10276 whole entry, looked up, the tested form may be a part): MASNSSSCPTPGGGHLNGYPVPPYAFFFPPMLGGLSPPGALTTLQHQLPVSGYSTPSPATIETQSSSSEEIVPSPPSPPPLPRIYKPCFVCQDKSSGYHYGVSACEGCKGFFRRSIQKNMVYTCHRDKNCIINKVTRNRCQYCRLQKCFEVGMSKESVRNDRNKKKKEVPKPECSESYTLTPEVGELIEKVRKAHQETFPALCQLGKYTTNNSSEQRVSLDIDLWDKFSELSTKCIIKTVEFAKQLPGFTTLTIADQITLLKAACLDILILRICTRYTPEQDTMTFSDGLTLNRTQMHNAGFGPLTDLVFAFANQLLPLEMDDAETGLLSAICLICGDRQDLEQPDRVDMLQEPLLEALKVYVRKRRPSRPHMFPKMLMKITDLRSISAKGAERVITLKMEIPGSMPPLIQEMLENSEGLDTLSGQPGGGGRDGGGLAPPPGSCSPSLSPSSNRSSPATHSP
Chain of human RAR-related Orphan Receptor gamma (RORg), RORC (gene 6097) (P51449 whole entry, looked up, the tested form may be a part): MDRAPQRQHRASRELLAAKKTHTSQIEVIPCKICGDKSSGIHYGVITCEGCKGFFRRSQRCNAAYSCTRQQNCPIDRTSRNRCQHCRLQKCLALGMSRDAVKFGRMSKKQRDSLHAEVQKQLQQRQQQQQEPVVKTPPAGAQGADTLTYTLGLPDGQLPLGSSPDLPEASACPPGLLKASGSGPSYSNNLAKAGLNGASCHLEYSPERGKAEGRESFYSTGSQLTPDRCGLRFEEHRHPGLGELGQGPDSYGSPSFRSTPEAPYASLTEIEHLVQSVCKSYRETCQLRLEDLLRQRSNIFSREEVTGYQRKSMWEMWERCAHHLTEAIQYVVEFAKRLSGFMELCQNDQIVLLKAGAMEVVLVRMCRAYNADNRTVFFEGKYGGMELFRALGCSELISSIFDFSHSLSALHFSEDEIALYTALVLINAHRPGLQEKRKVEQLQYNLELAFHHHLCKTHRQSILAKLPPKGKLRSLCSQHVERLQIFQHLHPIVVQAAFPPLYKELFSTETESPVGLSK
Chain of human Peroxisome Proliferator-activated Receptor alpha (PPARa), PPARA (gene 5465) (Q07869 whole entry, looked up, the tested form may be a part): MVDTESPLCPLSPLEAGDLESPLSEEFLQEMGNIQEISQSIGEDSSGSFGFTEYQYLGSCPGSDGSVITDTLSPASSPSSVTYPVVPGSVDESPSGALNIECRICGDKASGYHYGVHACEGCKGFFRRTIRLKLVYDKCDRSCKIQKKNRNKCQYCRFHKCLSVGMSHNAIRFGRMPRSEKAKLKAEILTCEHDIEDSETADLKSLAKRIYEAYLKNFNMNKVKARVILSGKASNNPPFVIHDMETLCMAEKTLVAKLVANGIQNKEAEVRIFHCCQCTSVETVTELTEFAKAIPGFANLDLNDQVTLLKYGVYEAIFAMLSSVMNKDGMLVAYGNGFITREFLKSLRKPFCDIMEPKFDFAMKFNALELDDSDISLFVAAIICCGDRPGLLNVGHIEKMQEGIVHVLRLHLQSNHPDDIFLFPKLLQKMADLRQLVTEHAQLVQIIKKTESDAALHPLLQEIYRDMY
Chain of human Retinoic Acid Receptor gamma (RARg), RARG (gene 5916) (P13631 whole entry, looked up): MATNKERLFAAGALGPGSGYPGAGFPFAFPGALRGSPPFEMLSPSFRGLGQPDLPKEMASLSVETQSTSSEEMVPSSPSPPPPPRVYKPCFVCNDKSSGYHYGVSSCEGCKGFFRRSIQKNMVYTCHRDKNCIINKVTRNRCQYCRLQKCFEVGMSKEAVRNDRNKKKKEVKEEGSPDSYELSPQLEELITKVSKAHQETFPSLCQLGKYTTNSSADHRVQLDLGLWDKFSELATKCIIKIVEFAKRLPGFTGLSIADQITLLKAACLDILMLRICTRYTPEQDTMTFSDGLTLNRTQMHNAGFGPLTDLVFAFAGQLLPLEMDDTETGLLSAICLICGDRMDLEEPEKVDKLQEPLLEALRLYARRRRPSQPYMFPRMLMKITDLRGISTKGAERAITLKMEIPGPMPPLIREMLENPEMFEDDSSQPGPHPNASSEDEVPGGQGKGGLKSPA
Chain of Retinoic acid receptor RXR-alpha (Homo sapiens) (P19793 whole entry, looked up, the tested form may be a part): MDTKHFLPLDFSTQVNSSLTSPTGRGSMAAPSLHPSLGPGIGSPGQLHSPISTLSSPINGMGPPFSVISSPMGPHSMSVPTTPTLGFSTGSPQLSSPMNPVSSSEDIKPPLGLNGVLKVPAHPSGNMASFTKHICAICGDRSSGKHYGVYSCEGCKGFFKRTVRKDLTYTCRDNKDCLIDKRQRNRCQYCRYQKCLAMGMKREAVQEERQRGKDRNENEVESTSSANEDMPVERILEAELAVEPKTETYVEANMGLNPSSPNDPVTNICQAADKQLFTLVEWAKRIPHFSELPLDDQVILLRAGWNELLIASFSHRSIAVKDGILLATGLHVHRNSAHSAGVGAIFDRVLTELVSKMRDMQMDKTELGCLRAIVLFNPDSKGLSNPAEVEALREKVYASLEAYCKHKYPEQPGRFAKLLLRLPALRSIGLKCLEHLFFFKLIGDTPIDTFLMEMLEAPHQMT
Chain of human Peroxisome Proliferator-activated Receptor delta (PPARd), PPARD (gene 5467) (Q03181 whole entry, looked up, the tested form may be a part): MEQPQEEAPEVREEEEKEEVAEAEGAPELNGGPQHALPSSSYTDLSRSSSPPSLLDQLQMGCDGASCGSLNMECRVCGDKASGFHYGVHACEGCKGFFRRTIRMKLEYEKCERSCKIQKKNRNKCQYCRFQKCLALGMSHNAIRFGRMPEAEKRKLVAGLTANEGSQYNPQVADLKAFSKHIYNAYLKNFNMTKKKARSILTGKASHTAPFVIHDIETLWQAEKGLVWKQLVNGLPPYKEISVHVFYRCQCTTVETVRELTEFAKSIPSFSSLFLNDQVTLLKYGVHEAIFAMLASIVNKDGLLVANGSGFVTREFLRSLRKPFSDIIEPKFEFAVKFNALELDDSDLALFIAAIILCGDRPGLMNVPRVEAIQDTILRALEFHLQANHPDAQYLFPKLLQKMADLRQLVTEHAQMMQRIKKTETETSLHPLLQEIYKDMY
Chain of Peroxisome proliferator-activated receptor gamma (Homo sapiens) (P37231 whole entry, looked up, the tested form may be a part): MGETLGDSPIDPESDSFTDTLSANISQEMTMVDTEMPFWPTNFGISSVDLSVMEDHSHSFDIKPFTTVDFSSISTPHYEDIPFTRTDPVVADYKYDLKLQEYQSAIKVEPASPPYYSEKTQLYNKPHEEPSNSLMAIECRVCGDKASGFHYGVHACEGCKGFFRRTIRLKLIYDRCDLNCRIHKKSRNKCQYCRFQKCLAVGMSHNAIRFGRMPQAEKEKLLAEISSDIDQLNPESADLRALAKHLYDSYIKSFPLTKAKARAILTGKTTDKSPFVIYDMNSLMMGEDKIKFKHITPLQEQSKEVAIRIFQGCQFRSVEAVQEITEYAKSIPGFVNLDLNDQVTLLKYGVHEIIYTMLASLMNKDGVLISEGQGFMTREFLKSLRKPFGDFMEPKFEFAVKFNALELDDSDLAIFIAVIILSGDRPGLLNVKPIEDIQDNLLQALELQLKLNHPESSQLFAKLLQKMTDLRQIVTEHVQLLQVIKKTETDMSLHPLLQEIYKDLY
Chain of E-selectin (Homo sapiens) (P16581 whole entry, looked up): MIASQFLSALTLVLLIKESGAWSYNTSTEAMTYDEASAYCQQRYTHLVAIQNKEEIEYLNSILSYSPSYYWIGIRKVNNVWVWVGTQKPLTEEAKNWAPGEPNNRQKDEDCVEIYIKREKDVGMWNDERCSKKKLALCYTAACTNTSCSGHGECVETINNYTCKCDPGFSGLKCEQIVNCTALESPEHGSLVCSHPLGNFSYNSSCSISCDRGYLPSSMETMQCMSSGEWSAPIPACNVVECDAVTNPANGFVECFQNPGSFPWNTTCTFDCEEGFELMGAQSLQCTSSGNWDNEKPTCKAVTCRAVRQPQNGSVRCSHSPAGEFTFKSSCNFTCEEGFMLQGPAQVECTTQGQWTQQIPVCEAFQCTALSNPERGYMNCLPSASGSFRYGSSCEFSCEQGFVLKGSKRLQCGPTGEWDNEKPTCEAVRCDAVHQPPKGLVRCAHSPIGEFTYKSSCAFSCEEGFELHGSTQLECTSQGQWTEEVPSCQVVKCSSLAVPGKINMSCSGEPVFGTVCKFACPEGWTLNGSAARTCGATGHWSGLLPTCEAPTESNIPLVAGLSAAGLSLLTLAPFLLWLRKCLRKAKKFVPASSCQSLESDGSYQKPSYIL

CCO[Si](CCC(F)(F)C(F)(F)C(F)(F)C(F)(F)C(F)(F)C(F)(F)F)(OCC)OCC
inactive: [1] | [2] | [3] | [4] | [5] | [6] | [7] | [8] | [9] | [10] | [11] | [12] | [13] | [14] | [15] | [16]

O[Si](c1ccccc1)(c1ccccc1)c1ccccc1
inactive: [2] | [3] | [4] | [17] | [10] | [11] | [13]
active: [1] 30.1 µM | [5] 24.4 µM | [6] 44.4 µM | [7] 0.68 µM | [12] 6.83 µM | [14] 37.6 µM | [15] 11.9 µM | [16] 30.6 µM

OCC(F)(F)C(F)(F)C(F)(F)F
inactive: [1] | [3] | [4] | [17] | [5] | [6] | [7] | [8] | [18] | [10] | [11] | [19] | [12] | [13] | [14] | [15] | [16]

O=S(=O)(OCC(F)F)C(F)(F)F
inactive: [1] | [2] | [3] | [4] | [5] | [6] | [7] | [9] | [10] | [12] | [13] | [14] | [15] | [16]

CCCCCCC(C)OC(=O)CCCCC(=O)OC(C)CCCCCC (stereo not drawn)
inactive: [1] | [2] | [3] | [4] | [5] | [6] | [7] | [10] | [12] | [13] | [14] | [15] | [16]
active: [11] 16.3 µM

O=C(O)C=C(C(F)(F)F)C(F)(F)F
active: [5] 27 µM | [12] 15.3 µM and 5.95 µM | [16] 30 µM and 47.7 µM
inactive: [1] | [2] | [3] | [4] | [5] | [6] | [8] | [9] | [10] | [11] | [13] | [14] | [15]

C=CC/C=C/C/C=C/C/C=C/C
inactive: [1] | [2] | [3] | [4] | [5] | [6] | [7] | [8] | [9] | [10] | [12] | [13] | [14] | [15] | [16]
active: [11] 100 µM
